An excerpt weighted towards active compounds, which were near 9.6% of everything screened.
Insulin prom inh – TRM-6 insulin promoter activity inhibition; TRM-6 cells (human fetal islet line), insulin promoter-eGFP reporter, imaging; reporter expression induced with tamoxifen; inhibition, % at 2 µM; 0.9% of 130,000 active;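 active = inhibition above the mean plus 3 SD, with well images judged a real hit on visual review, cut at about 60% in these data, passing the limit was not always enough; inconclusive = inhibition over the cutoff but images rejected on review; inactive = inhibition not above the cutoff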
Autophagy mod – alters autophagy in cells. MEF GFP-LC3 puncta imaging; test concentration mostly 10 µM. calls only at 10 µM (by protocol). 0.98% of 190,000 active;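 active = percentage of spot-positive cells more than 3 SD above its plate mean, without a fluorescence outlier flag or 80% toxicity; inconclusive = no clear call, values can overlap the other calls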;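 also: spot-positive cell cutoff set from DMSO-treated cells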
Insulin prom up – MIN6 insulin promoter up-regulation; MIN6 insulin promoter-GFP reporter, high-content imaging; hits give high values; z-score at 5 µM; 0.3% of 190,000 active; AID 1625;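 active = z-score above 3 at 5 µM with at least 500 cells counted in the well; inconclusive = wells under 500 cells, flagged as cytotoxic or low count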
HCT116 bCat-KO – beta-catenin-lacking colon tumor cell growth suppression | HCT116 beta-catenin knockout viability, CellTiter-Glo, 60 h; hits give low values | viability, % at 10 µM | 1.5% of 140,000 active;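 active = viability at or under a set limit, the compound median less 4 SD, cut at about 6% in these data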;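 also: 0% = Hyamine 1622 control at 20 µM and 100% = untreated cell control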
L major viab – reduces viability of Leishmania major promastigotes | resazurin fluorescence viability | inhibition, % at 10 µM | 9% of 200,000 active | AID 1063; in the data active = inhibition above about 50%;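 also: promastigotes grown with compound for 44 hours at 28 °C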
HCT116 PTEN-null – growth suppressors of cells with PTEN tumor suppressor deletion; HCT116 PTEN-null viability, CellTiter-Glo, 60 h; hits give low values; viability, % at 10 µM; 1.2% of 140,000 active;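 active = viability at or below a set limit, 4 SD under the median of all tested compounds, cut at about 3.7% in these data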;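 also: PTEN knockout HCT116 line with beta catenin targeted HCT116 as companion control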
Numbers without * were called inactive; i = inactive; ? = inconclusive; nt = no result shown; + = active, no number.

SMILES	Insulin prom inh	Autophagy mod	Insulin prom up	HCT116 bCat-KO	L major viab	HCT116 PTEN-null
CCC(=O)Nc1ccc(C(=O)n2nc(C)cc2C)cc1	nt	i	0.62	106	-6	102
CNCC[C@H](Oc1cccc2ccccc12)c1cccs1	nt	nt	0.56	nt	nt	nt
Nc1cc(N)c(OCC(F)(F)F)cc1OCC(F)(F)F	-19	i	0.14	100	88*	99
CC(=O)Oc1ccc2c(=O)c(Oc3ccccc3)coc2c1OC(C)=O	-11	+	-0.37	66	-3	65
CN(C)S(=O)(=O)c1cccc(NC(=O)CSc2nc3c(cc2C#N)C(=O)CC(C)(C)C3)c1	nt	i	0.73	10	45	8
CCOc1ccc(-n2cc(C(=O)Nc3ccc(Cl)cn3)c3cc(OC)c(OC)cc3c2=O)cc1	-26	+	-1	92	-7	84
Cc1sc2nc(CN3CCOCC3)nc(Cl)c2c1C	-33	i	-0.88	77	-3	94
N#Cc1c(NC(=O)c2ccc(Br)o2)n(-c2ccccc2)c2nc3ccccc3nc12	nt	nt	-0.04	nt	nt	nt
CC1=CC(C)(C)N(C(=O)CSc2ncn[nH]2)c2ccc(C)cc21	-9	i	nt	84	0	92
NC(=S)Nc1ccc2c(c1)OCO2	nt	i	-1	nt	-9	nt
O=c1c2cccc3c(N4CCOCC4)ccc(c32)c2nc3ccccc3n12	nt	nt	9.8*	nt	nt	nt
CCOc1cccc2sc(N(CCN(C)C)C(=O)c3ccc(Br)s3)nc12	19	i	-0.82	nt	2	nt
Cc1ccc(C(C)C)c(OCC(=O)Nc2ccccc2N2CCN(C)CC2)c1	-62	i	-3.1	12	60*	17
N=C1C(c2nc3ccccc3s2)=C(O)CN1NC(=O)c1ccco1	nt	nt	0.3	nt	nt	nt
CCS(=O)(=O)c1ccc(N=Nc2ccc(O)c3ncccc23)c(OC)c1	i	i	?	nt	100*	nt
CC(=O)Nc1ccc(Nc2cc(-c3ccccc3)nc3ncnn23)cc1	-14	i	0.23	nt	9	nt
CCOc1ccc(OCCOCCN2CCOCC2)cc1	-31	i	0.68	94	94*	85
CCCNC(=S)N1CCC(c2nc3cc(C)c(C)cc3[nH]2)CC1	-32	i	-0.12	89	2	89
CNCc1ccccc1Sc1cccc2ccccc12	-48	i	-1.3	16	79*	7
c1ccc(-c2cc(-c3ccccc3)n3ncnc3n2)cc1	69*	i	0.09	nt	8	nt
O=C(CNc1cccc2ccccc12)N/N=C/c1ccc([N+](=O)[O-])o1	13	i	-0.87	4.7*	99*	5
C=CCn1c(C)cc(C2=NNC(=NCc3ccccc3)SC2)c1C	25	i	0.15	nt	48	nt
CCOc1ccc(-n2c(SCC(=O)Nc3cc(OC)c([N+](=O)[O-])cc3C)nc3ccccc32)cc1	32	i	-0.62	85	98*	84
Cc1ccc(C)c(N(CC(=O)NN=C2CCN(C)CC2)S(=O)(=O)c2ccccc2)c1	8	i	0.39	97	68*	100
COC(=O)CCCCCCCCCC[N+]1(C)CCCCC1	-10	i	-0.13	96	17	92
SMILES	Insulin prom inh	Autophagy mod	Insulin prom up	HCT116 bCat-KO	L major viab	HCT116 PTEN-null
OC(CSc1ccccc1Cl)CN1CCN(c2ccc(F)cc2)CC1 (stereo unspecified)	-12	i	-0.09	99	91*	86
Cc1ccc(-c2nn(-c3ccccc3)cc2/C=N/NC(=O)c2ccc(Br)o2)cc1	23	i	?	4.2*	44	4
N#C/C(=C1/CCCCCN1)c1nnc2n1CCCCC2	30	i	1.5	99	-5	92
Cc1nc(SCc2ccccc2)c([N+](=O)[O-])[nH]1	35	i	-0.02	102	54*	98
COc1ccccc1-c1cc(C(F)(F)F)nc(S(=O)(=O)CCCC(=O)Nc2cccnc2Cl)n1	73*	i	0.58	nt	45	nt
Cc1sc2ncnc(Sc3nnnn3-c3ccccc3)c2c1C	nt	i	0.73	7	89*	5
CC(C)N(C(=O)C[n+]1ccc(/C=N/O)cc1)C(C)C	nt	i	nt	107	-6	99

Assay outcomes deposited in PubChem BioAssay by several laboratories.
